This is an account of results in PubChem BioAssay AID1789 (The Scripps Research Institute Molecular Screening Center, 2009).

Screen size: about 290,000 compounds; about 2,700 (0.93%) were called active. This is one part of a sample in which actives are shown more often than they occur. Unmarked numbers belong to inactive results.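 Rule for the calls: active = inhibition above the screen-wide mean plus 3 SD, computed separately per campaign (cut at about 16% in these data); inactive = the rest.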

The test has as its system Heat shock protein HSP 90 (rabbit reticulocyte lysate; luciferase refolding). The experiment in a line: inhibitors of HSP90 chaperone activity – cell lysate, luminescence, primary screen (AID 1789).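 Note: 0% = DMSO wells and 100% = 60 µM geldanamycin wells; inhibitors lower the luminescence because luciferase stays unfolded.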 The conditions noted are these: 3 h, at 5.6 µM, stronger effect = higher value.
Regarding `CCOC(=O)C1=C(c2ccccc2)NC(=S)NC1c1ccc(Cl)cc1` (configuration not stated), the inhibition was 2.24%.

Regarding `Cc1ccc(N/C=C/C(=O)c2ccccc2)cc1C`, the inhibition was -2.61%.

Regarding `C#CCOc1ccc(/C=C2/C(=O)ON=C2C)cc1OCC`, the inhibition is 1.13%.

For the compound `NC(=O)Cc1ccc2c(c1)[nH]c1ccccc12`, the inhibition was 5.37%.

Consider `C/C(=N\NC(=O)Cc1ccc(Cl)cc1)c1ccccn1`, for which the inhibition is 1.95%.

For the compound `CCOc1ccc(OCc2ccc(C(=O)Nc3cccc(C)n3)o2)cc1`, the inhibition is 16.8% (active).

Turning to `CCOc1ccccc1NS(=O)(=O)c1c[nH]c(C(=O)OC)c1`, the inhibition was -0.36%.

In the case of `COc1ccccc1C(=O)Nc1cccc(C(=O)N2CCOCC2)c1`, the inhibition is -1.04%.

`CCn1cc(CN2CCC(C(=O)Nc3cccc(-c4cccc(Cl)c4)c3)CC2)cn1`: the inhibition was 7.07%.

Regarding `COc1cccc(C(=O)N/N=C(\C)c2cccc(NC(=O)c3ccc(F)cc3)c2)c1OC`, the inhibition was -0.84%.

As for `CCN(CCCNC(=O)c1ccc2c(c1)NC(=O)CN2C)c1cccc(C)c1`, the inhibition is 19.6% (active).

Consider `COc1ccc(N2CCN(C(=O)c3cn(C)c4ccc(S(=O)(=O)N5CCOCC5)cc4c3=O)CC2)cc1`, for which the inhibition is -3.81%.

As for `O=c1oc2ccccc2cc1-c1csc(Nc2ccc(O)cc2)n1`, the inhibition was -2.38%.

Take `COc1cc(SC)ccc1C(=O)Nc1nc(C)cs1`: the inhibition was 82.5% (active).

Turning to `Cc1ccc(/C=C2/SC(=S)N(CCC(=O)NCCCN3CCOCC3)C2=O)cc1`, the inhibition is -1.06%.

In the case of `Cc1ccc(-c2cc(N)on2)cc1`, the inhibition was 3.55%.

With `O=C(CCN1C(=O)C2C3CCC(C3)C2C1=O)Nc1ccc(Cl)cc1Cl` (configuration not stated), the inhibition was -1.86%.

On to `Cn1c(SCC(=O)N2CCCC2)nnc1-c1cccs1`, for which the inhibition is -5.69%.

Consider `Cc1ccc(SCC(=O)NC(=O)NCc2ccco2)c(C)c1`, for which the inhibition is 16.6% (active).

On to `O=C(N/N=C/c1ccoc1)c1ccc(Cl)cc1Cl`, for which the inhibition is -0.55%.

Turning to `Cc1cc(C(=O)COC(=O)C2CC2)c(C)n1-c1ccc(F)cc1`, the inhibition was 84.2% (active).

In the case of `Fc1ccccc1/C=C1\CCCC2=C1Nc1ncnn1C2c1ccccc1F` (configuration not stated), the inhibition was 5.24%.

As to `Cc1ccc(SCCC(=O)OCC(=O)Nc2ncc(Cl)cc2Cl)cc1`, the inhibition was 3.89%.

Turning to `COc1cc2c(C(=O)O)c(C)n(C)c2c2ccccc12`, the inhibition was 1.04%.

Turning to `Clc1ccc(-c2ncc3ccccn23)c(Cl)c1`, the inhibition was 4.35%.

On to `CCOc1ccc(OCc2ccc(C(=O)N(C)c3ccccc3)o2)cc1`, for which the inhibition is 23% (active).

In the case of `COc1ccc(CC(=O)N/N=C(\C)c2ccccn2)cc1`, the inhibition was 2.53%.

For `CCCOc1cccc(C(=O)NCCCNC(=O)c2cccnc2)c1`, the inhibition was 3.77%.

In the case of `CCOC(=O)c1c(-c2ccc(C)cc2)csc1/N=C(\C)C1=C(O)c2ccccc2C1=O`, the inhibition was -2.27%.

With `Nc1cc(N2CCCCCC2)c2nonc2c1[N+](=O)[O-]`, the inhibition is 0.32%.

With `O=C(NCc1ccco1)/C(=C\c1cccc([N+](=O)[O-])c1)NC(=O)c1ccco1`, the inhibition was -0.13%.

Take `CCOC(=O)c1c(C)[nH]c2c1-c1ccccc1C(=O)C2=O`: the inhibition was -1.61%.

For `COc1ccc(CNC(=O)CCn2cccc2)cc1`, the inhibition was 3.81%.

Consider `O=C(c1noc2c1CCCC2)N1CCc2ccccc2C1`, for which the inhibition was 3.28%.

Consider `O=C(Cc1ccccc1)N1CCN(S(=O)(=O)c2ccc([N+](=O)[O-])cc2)CC1`, for which the inhibition was 20% (active).

Regarding `O=C(CN1C(=O)COc2ccc(Cl)cc21)N1CCOCC1`, the inhibition was 4.17%.

In the case of `CCOc1ncccc1C(=O)OCc1cn2cc(Cl)ccc2n1`, the inhibition was -0.94%.

For `CN(Cc1ccccc1)C(=O)C(=O)c1cn(CC(=O)N2CCCC2)c2ccccc12`, the inhibition was -3.8%.

On to `Cc1cccnc1CCNC(=O)C1CCC(=O)N(Cc2cccc(F)c2)C1` (configuration not stated), for which the inhibition is -3.21%.

`CCCCNC(=S)NNC(=O)c1cc(C)on1`: the inhibition is -1.37%.

As to `CC1(c2ccccc2)CC(C)(C)N(C(=O)c2cc([N+](=O)[O-])cc([N+](=O)[O-])c2)c2ccccc21` (configuration not stated), the inhibition was -2.72%.

For the compound `CC(NCc1cccs1)C(=O)Nc1cc(Cl)cc(Cl)c1` (configuration not stated), the inhibition was 3.33%.

For the compound `CCc1ccc(NC(=O)NC(C)c2ccc3c(c2)OCO3)cc1` (configuration not stated), the inhibition was 1.03%.

Turning to `COCc1cc(=O)[nH]c(-c2ccc(C(F)(F)F)cc2)n1`, the inhibition was -1.15%.

For `CC(=O)N1CCN(CC(C)(C)NS(=O)(=O)c2ccc(C)cc2)CC1`, the inhibition is -0.75%.

In the case of `COc1ccc(OC)c(NC(=O)c2cccc(S(=O)(=O)N3CCN(C(C)=O)CC3)c2)c1`, the inhibition is 0.82%.

For `COc1cc(OC)c(C(=S)N2CCCC2)cc1OC`, the inhibition was -0.17%.

For `O=C(CCCC(=O)N1CCN(c2cccc(Cl)c2)CC1)c1ccccc1`, the inhibition is -3.4%.

With `O=C(Nc1nc2ccccc2s1)c1ccc2c(c1)OCO2`, the inhibition was 21.8% (active).

On to `O=C(Nc1cccnc1)c1cccc(S(=O)(=O)N2CCCC2)c1`, for which the inhibition is -0.49%.

In the case of `Cc1sc2nc(CSCC(=O)Nc3c(Cl)cccc3Cl)[nH]c(=O)c2c1C`, the inhibition is 35.8% (active).

Consider `COc1ccc(-c2cn3cccnc3n2)cc1`, for which the inhibition is 0%.

`Cn1ncc2c(NNC(=O)Cc3cccc4ccccc34)ncnc21`: the inhibition is 5.78%.

`Cc1ccc(C(=O)COC(=O)c2cccc(N3C(=O)c4c(C)nc5ccccc5c4C3=O)c2)cc1C`: the inhibition is 21.8% (active).

With `CCN(CC)CCN(C(=O)c1cc(Cl)sc1Cl)c1nc2cc3c(cc2s1)OCO3`, the inhibition was 0.85%.

With `COc1ccc(OC)c(NC(=O)c2ccc3c(c2)CCN3S(C)(=O)=O)c1`, the inhibition is -4.49%.

With `O=C(O)Cc1sc(-c2ccccc2)nc1-c1cccs1`, the inhibition is -2.42%.

As to `O=C(OCCN=C1NS(=O)(=O)c2ccccc21)c1cccc([N+](=O)[O-])c1`, the inhibition was -0.96%.

Turning to `COc1cc(/C=N/Nc2nn3cnnc3c3ccccc23)cc(OC)c1OC`, the inhibition is -1.69%.

Turning to `O=C(COc1cc2oc(=O)c3c(c2cc1Cl)CCC3)NCCCN1CCOCC1`, the inhibition is -0.69%.

For the compound `CC1CC(C)CN(CCCNC(=O)Cn2ncc3c([nH]c4ccccc43)c2=O)C1` (configuration not stated), the inhibition is 2.52%.

Consider `CC(NC(=O)c1ccco1)c1ccc2c(c1)OCO2` (configuration not stated), for which the inhibition is -2.76%.

Take `CCOc1ccc(N/C=C/C(=O)c2cc(OC)c(OC)c(OC)c2)cc1`: the inhibition was -0.12%.

For the compound `N#C[C@]1(S(=O)(=O)c2ccccc2)C[C@@H]2ON=C(c3cccc(Br)c3)[C@@H]2C1`, the inhibition was 0.82%.

Consider `Cn1c(-c2ccco2)nc2cc3ccccc3cc21`, for which the inhibition is 37.7% (active).

For `O=C(CN1CCN(c2ccccn2)CC1)N1CCc2ccccc21`, the inhibition was 2.52%.

On to `COc1cc(C(=O)OCC(=O)NC(C)CCc2ccccc2)cc(OC)c1OC` (configuration not stated), for which the inhibition was 0.2%.

Regarding `CCOC(=O)Cn1c(=O)n(Cc2ccc(OC)cc2)c(=O)c2cccnc21`, the inhibition was -2.48%.

Consider `O=C(/C=C/c1ccc2c(c1)OCO2)NCc1cn2cc(Cl)ccc2n1`, for which the inhibition is -0.84%.

`CC1(C)SC2C(NC(=O)COc3ccccc3)C(=O)N2C1C(=O)O` (configuration not stated): the inhibition was -3.05%.

`CCOC(=O)N1CCN(Cc2nc3c(c(=O)n(C)c(=O)n3C)n2Cc2ccccc2)CC1`: the inhibition is 57.6% (active).

For `CCC1Oc2ccccc2N(CC(=O)NCCCN2CCN(CC)CC2)C1=O` (configuration not stated), the inhibition was -0.16%.

In the case of `CCOc1cc(C2/C(=C(/O)c3ccc(S(=O)(=O)N4CCCCC4)cc3)C(=O)C(=O)N2CCOC)ccc1O` (configuration not stated), the inhibition was -4.72%.

Consider `CCOc1ccccc1C(=O)NCCCn1ccnc1`, for which the inhibition was 2.74%.

Consider `Oc1cccc(/C=N/Nc2ccc(Cl)nn2)c1O`, for which the inhibition was 5.19%.

Consider `CCCCCc1ccc(-c2ccc(C(=O)O)cc2)nc1`, for which the inhibition was 61.1% (active).

Consider `Cc1ccc(S(=O)(=O)c2c(N)n(C)c3nc4ccccc4nc23)cc1`, for which the inhibition was -1.87%.

Consider `COc1ccc(-c2nc(-c3ccccc3)no2)c(OC)c1`, for which the inhibition is 44.3% (active).

`CCOC(=O)c1cc(Sc2ccccc2N)cc(C(=O)OCC)n1`: the inhibition is 7.9%.

As to `O=C(Oc1ccc(-c2nc(-c3ccccn3)no2)cc1)c1ccccc1`, the inhibition is 3.06%.

For the compound `Cc1ccc(C(=O)NN(CCC#N)C2=NS(=O)(=O)c3ccccc32)cc1`, the inhibition was -2.85%.

As for `COc1cc(/C=N/NC(=O)c2ccccc2)ccc1OS(=O)(=O)c1ccccc1`, the inhibition is -0.09%.

In the case of `COc1ccc(N(CC(=O)Nc2cc(OC)cc(OC)c2)S(=O)(=O)c2c(C)n[nH]c2C)cc1`, the inhibition is -1.64%.

Take `COc1ccc(-c2cc(=O)oc3cc(OC(C)C(=O)Nc4ccc(CN5CCOCC5)cc4)ccc23)cc1` (configuration not stated): the inhibition is -1.3%.

Regarding `CC(C)c1ccc(NC(=O)C2CCCN(S(=O)(=O)c3cccnc3)C2)cc1` (configuration not stated), the inhibition is -1.95%.

Turning to `O=C(NCCc1ccc(Cl)cc1Cl)c1cc([N+](=O)[O-])c[nH]c1=O`, the inhibition is -4.08%.

For `O=C(Nc1ccn(Cc2ccccc2)n1)c1n[nH]c([N+](=O)[O-])c1Cl`, the inhibition was 22.3% (active).

Take `O=C(Nc1ncc2c(n1)CC(c1ccco1)CC2=O)c1ccc(Cl)cc1` (configuration not stated): the inhibition was 1.31%.

Consider `O=C1CCC(C(=O)N2CCC(O)(c3ccccc3)CC2)CN1CCc1ccccc1` (configuration not stated), for which the inhibition is -4.78%.

Consider `CCOc1ccc(C2NC(=S)NC3=C2CCc2ccccc23)cc1` (configuration not stated), for which the inhibition is 24.1% (active).

Regarding `Cc1cccc(C(=O)OC(C)CN2CCCC2)c1` (configuration not stated), the inhibition is 0.74%.

As for `Cc1cccc(CCNC(=O)Cn2ncc3c([nH]c4ccc(C)cc43)c2=O)c1`, the inhibition is 20.9% (active).

As to `CC(C)CNC(=O)CC(NCC(C)C)C(=O)O` (configuration not stated), the inhibition was 21.9% (active).

Take `O=c1c2ccccc2ncn1/N=C/c1ccccc1`: the inhibition is 16.4% (active).

Regarding `Cc1ccc(C(=O)Nc2ccc(C)c(S(=O)(=O)N(C)C)c2)s1`, the inhibition was 0.01%.

In the case of `COc1cccc(OCCOc2cccc(/C=N/n3cnnc3)c2)c1`, the inhibition was 10.3%.

As to `CC(C)C[C@H](NC(=O)N1CCn2c1nc1ccccc12)C(=O)NC1CC1`, the inhibition is -4.43%.

The term inhibition denotes the relative decrease from the control value, in per cent.
